Test results published in PubChem BioAssay (NCATS).
Inconclusive results are not listed. Unmarked numbers belong to inactive results. The source made the active and inactive calls. Calls come from the whole dose curve; as a rule, active = well fitted inhibition curve with a large enough effect; inconclusive = small, poorly fitted or top-dose-only effect; inactive = flat fitted curve, though single readings scatter.

target: Calcium and integrin-binding protein 1 (Homo sapiens) (UniProt Q99828); assay: Primary qHTS for Identification of Calcium Integrin Binding Protein 1 (CIB1) Competitor (AID 1508620); conditions: CIB1-GST / FITC-alphaIIb peptide fluorescence polarization; series mostly up to 114 µM; activity change, negative = inhibition: at the top concentration;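 note: GST tagged CIB1 binding a fluorescein labelled alphaIIb integrin peptide tracer; top concentration of the series differs between compounds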
Method in brief: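 CIB1-GST (1 uM final) and compound incubated 15 min at room temperature before adding FITC-alphaIIb peptide tracer (100 nM final). Competition for binding read by fluorescence polarization (ex 480, em 540) after another 15 min at room temperature.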
% is set by controls: 0 for no effect and ±100 for the full control effect.

Chain of Calcium and integrin-binding protein 1 (Homo sapiens) (Q99828 whole entry, looked up): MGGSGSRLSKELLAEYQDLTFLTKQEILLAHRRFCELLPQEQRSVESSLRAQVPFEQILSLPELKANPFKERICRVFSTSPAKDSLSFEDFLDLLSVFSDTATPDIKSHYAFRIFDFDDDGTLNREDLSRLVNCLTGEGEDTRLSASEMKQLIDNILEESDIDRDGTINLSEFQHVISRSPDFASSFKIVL

Row | Compound | activity change, negative = inhibition | Potency
1 | COc1ccc(Nc2cc(O)c3ncccc3c2)cc1 | -7.43% | –
2 | Cc1cccc(CNc2ncnc3ccc(-c4cccc(C)c4)cc23)c1 | 4.09% | –
3 | COc1cc(O)c(C(CC(=O)N2CCCC(C#N)C2)c2ccc3c(c2)OCO3)c(OC)c1 (stereo not given) | -2.78% [at 228 µM] | –
4 | O=S(=O)(NC1CCN(S(=O)(=O)c2ccc3c(c2)OCCO3)CC1)c1c(F)cccc1F | 0.641% | –
5 | Fc1cc(Nc2nc(-c3ccncc3)nc3ccccc23)ccc1-c1ccc(F)c(F)c1F | 3.83% | –
6 | COc1ccc2c(c1)Oc1ncn(CCN3CCOCC3)c(=N)c1C2c1ccc(OC)c(OC)c1 (stereo not given) | -1.45% | –
7 | COc1ccc(C)cc1NC(=O)C(OC(=O)CNC(=O)c1ccccc1)c1ccccc1 (stereo not given) | 2.18% | –
8 | COc1cc(O)c([C@H](CC(=O)N2CC(C)CC(C)C2)c2ccc3c(c2)OCO3)c(OC)c1 (stereo not given in full) | 0.106% [at 228 µM] | –
9 | Cc1ccc(NS(=O)(=O)c2cc3c(cc2N2CCCCC2)NC(=O)CC3)cc1C | 6.62% | –
10 | CN(C)c1cnc2c(O)ccc(C(=O)O)c2c1 | -20% | –
11 | O=C1c2ccccc2C(=O)c2cc(S(=O)(=O)Nc3cccc4cccnc34)ccc21 | -16.6% | –
12 | Fc1cc(Nc2nc(-c3ccncc3)nc3ccccc23)ccc1-c1cccnc1 | 13.2% | –
13 | O=C1CCc2cc(S(=O)(=O)Nc3ccc4c(c3)CCC4)ccc2N1 | 6.39% | –
14 | O=C(Nc1ccc(Cl)c(Cl)c1)Nc1nnc(-c2ccc(F)cc2)s1 | 3.35% | –
15 | CC(=O)Nc1sc2c(c1-c1ccc(Cl)cc1)CCNC2 | 5.04% | –
16 | Cc1ccc(C)c(OCCn2c(CCNC(=O)C3CCCCC3)nc3ccccc32)c1 | – | inactive
17 | Cn1nnnc1Sc1ncnc2scc(-c3cccc(C(F)(F)F)c3)c12 | -3.32% | –
18 | O=C1CCCC2=C1C(c1[nH]ncc1Cl)N=C(Nc1cccnc1)N2 (stereo not given) | -1.39% | –
19 | COc1ccc(Nc2nc(C#N)nc(NC3CCCC3)n2)cc1 | 4.3% | –
20 | Fc1cc(Nc2nc(-c3ccncc3)nc3ccccc23)ccc1-c1cccc(OC(F)F)c1 | 2.76% | –

Row | Compound | activity change, negative = inhibition | Potency
21 | COc1ccccc1-c1no[n+]([O-])c1C#N | -0.268% | –
22 | COc1cc(O)c(C(CC(=O)N2CC(C)CC(C)C2)c2ccc(O)cc2)c(OC)c1 (stereo not given) | 4.16% [at 228 µM] | –
23 | Cc1ccc(NS(=O)(=O)c2cc3c(cc2-c2ccccc2)NC(=O)CO3)cc1C | 4.27% | –
24 | Nc1ccc(-c2ccc(NC(=O)c3cccs3)cn2)cc1 | 1.3% | –
25 | NC(N)=NCCC[C@H](NC(=O)CNC(=O)c1ccccc1)C(=O)Nc1cc(C(F)(F)F)ccc1Cl | 1.48% | –
26 | COc1ccccc1-c1ccc(=O)n(CC(=O)NCCc2ccccc2)n1 | 5.07% | –
27 | CC(=O)N1CCN(c2nc(-c3ccc(Br)cc3)cs2)CC1 | 3.15% | –
28 | Cc1cc2c(s1)c1cnn(Cc3ccccc3F)c(=O)c1n2Cc1ccccc1F | -2.56% | –
29 | Cc1cccc(OC2=NS(=O)(=O)c3ccccc32)c1 | 2.73% | –
30 | COc1ccc(C2Nc3ccccc3C(=O)N2Cc2ccccc2)cc1COc1c(C)cccc1C (stereo not given) | 3.08% | –
31 | Fc1cc(Cl)cc(-c2ccc(CNc3nc(-c4ccccc4C(F)(F)F)nc4ccccc34)cc2)c1 | 36.4% | –
32 | Fc1cnc(-c2ccccc2C(F)F)nc1NCC1CCN(c2cnccn2)C1 (stereo not given) | -2.93% | –
33 | O=c1c2ccccc2nc(-c2ccccc2O)n1Cc1ccccc1 | 3.98% | –
34 | CC(C)c1nc2c(cnn2C)c(=O)n1N | 7.12% | –
35 | CN(C)CCCNc1ncnc2ccc(-c3ccc4c(c3)OCO4)cc12 | 1.39% | –
36 | Cc1nc(CNc2ncnc3ccc(-c4sc(C)nc4C)cc23)cs1 | 0.747% | –
37 | O=C(O)c1ccc(O)c2ncc(-c3ccc(C(=O)N4CCNCC4)cc3)cc12 | -2.37% | –
38 | COc1cccc(C2c3c(ncn(Cc4cccs4)c3=N)Oc3ccc4ccccc4c32)c1 (stereo not given) | 5.93% | –
39 | Cc1nnc(-c2cnn(C)c2N)o1 | -0.941% | –
40 | COc1ccc(-c2ccc3ncnc(N(C)Cc4csc(C)n4)c3c2)cc1OC | -1.4% | –
